Median seed-adjusted z-score data for 109 sequences are collected here from PubChem BioAssay AID1347426 (Functional Genomics Laboratory (NCATS/FGL), 2020).

The campaign covered roughly 31,000 sequences. About 1,400 (4.5%) were called active. The entries come from a sample that favours actives as a whole. Values without a mark were called inactive.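 The calls were made as follows: active = median seed-adjusted z-score above 1 or below -1; inactive = the rest.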

The assay in a line: Novel Modifiers of Survival Motor Neuron (SMN) Protein: Gene Identification via Genome-wide siRNA Screen.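 Also: luminescence tracks full-length SMN protein made from the SMN2 reporter.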 Conditions: HEK293T SMN2-luciferase reporter, siRNA knockdown, 72 h; actives lie on both sides. The method in brief: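 siRNA screen, 10418 genes ×3 siRNAs; 1 pmol/well, lipid reverse transfection into HEK293T SMN2-luc reporter line. 72 h, 37 °C, 5% CO2; ONE-Glo readout. Data: neg-ctrl normalized, log10, MAD; hit = MAD >1.0 or < -1.0.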
As for GAUGAUCGCUUCAACCUGATT against DDX6, the median seed-adjusted z-score is 1.12 (active).
As for GGAUCCCUAUGUUCGGAAATT against AP2B1, the median seed-adjusted z-score was -0.214.
Regarding GAUCAAGACUCUGCGCCUATT against HAND1, the median seed-adjusted z-score was 0.161.
In the case of CCCUUACCUUAAUCGACGATT against CRB1 it was 0; in that of CGGCUACGACGAUUACGAATT against MYO15A, 0.0508.
For the sequence GGAAAAGGAACGGAAUAAATT against MLN, the median seed-adjusted z-score was -0.422.
The value for GGCUUGGAUCAAUCUAAGATT against HNRNPL was 1.04 (active); that for CCAUUUCCAGAGGCCCAGATT against SLC22A12 was -0.148; that for GCCUUCUCCUCUCAUAACATT against ZNF683 was -0.452.
The value for GGGUGUCUAAAGGUACAUATT against FSD2 was 0.359; that for GAAGUUUGACCAUGACUUUTT against ACCN5 was 0.227.
The value for GGGUUUAUAUCGAACGCAATT against RNF144B was 0.642.
On to GCAGUGUACCCGUCAUUAUTT against SEMA4B, for which the median seed-adjusted z-score was 0.185.
In the case of CCUUGAUAGUGGUCGGGAATT against OSBPL3 it was 0.0159.
On to GCAUCACACUCACAUCCCATT against DNASE2, for which the median seed-adjusted z-score was -1.23 (active).
The value for CAAAGGGCUAAGUUCUAAATT against TBC1D5 was 0.38.
Regarding GCAGAUGACUACAACUUUATT against E2F5, the median seed-adjusted z-score was -0.628.
Regarding GCUUUAGAGUUCCAUAUGATT against PIK3CG, the median seed-adjusted z-score was 0.576.
The value for GGAAGAAGGUUCUCAAACATT against RETSAT was -1.7 (active); that for GGAAAGUUUUUAAGGCGAATT against UHRF2 was -0.0941; that for GAUAAAAGGUUACAAACGATT against HIF1AN was -0.0315.
The value for CAACAGCAAUUACACCGAUTT against TMPRSS13 was 0.0584.
Turning to GAAAUAAGGUUUUUGCAAATT against CCL25, the median seed-adjusted z-score is 0.0698.
Consider GGAACUUGGUUGUAGAGCUTT against SVIL, for which the median seed-adjusted z-score is 0.0852.
The value for CGAGCUGACUUCAACAGGATT against STC1 was -1.36 (active); that for CAAGCAUCUUUGUCAAAGATT against PTH2R was -0.492.
In the case of CCACGAUGAAGGAACGAGATT against PDE4A it was -0.147.
On to CAGUCUUACUGGGAACAAUTT against TGDS, for which the median seed-adjusted z-score was -0.196.
In the case of GAAUCGGCGAUGUACUAGATT against NT5C3 it was -0.456.
As for GGACGAGCCUCAUGAAUGATT against SEC11B, the median seed-adjusted z-score is 1.04 (active).
In the case of CCAUCACCUUCAAUCCGCUTT against PEMT it was 0.0218; in that of CGCAGUAUGUGGACUAUGATT against NID2, 0.283; in that of AUGUACAAGUGUCAGCUAATT against VEGFC, -0.41.
As to GGAUUAAAGAGAAGAUCUATT against ERH, the median seed-adjusted z-score is -1.25 (active).
The value for GUGACUCCGUGUAUACUUATT against GCA was -0.162.
The value for GAAUGGAUUCUGACCUUAUTT against MTO1 was -0.0252; that for CCGUGGACCAGUACUUUUATT against MAN2B1 was -0.246; that for ACGAGUACAUCAACGAGUATT against ABCA2 was -1.18 (active).
As to CGACCUAAUCAUUCACAGUTT against CYP26C1, the median seed-adjusted z-score is -0.276.
The value for CAGGCUUUGUUAGACGUAATT against ZNF157 was 0.137.
The value for GCUAAGAAGAGAUAAUGAATT against MLKL was 0; that for GCGUAAUUUGGACCUCUUUTT against ZDHHC21 was 0.216.
With GGGUCCAACAUUCCGAAUATT against CHD1, the median seed-adjusted z-score was -1.03 (active).
Take CGACAGAGGCAGACACAGATT against BATF: the median seed-adjusted z-score was -0.0501.
In the case of CUACCUUACUUUAACAUUATT against KCNS3 it was 0.103.
In the case of CCCAGAAGAUGACCACUCATT against PDXDC1 it was 0.665; in that of GAUCGACUGCUAGAGAGUATT against DCLK1, 0.193; in that of GGAAGAGACUUUGUCCACATT against BIRC7, -1.44 (active).
Consider CAAGGUCUGUAGUCAAAAUTT against ZNF677, for which the median seed-adjusted z-score was -0.441.
As for CAAGGGUAUUAUUCGAGUUTT against PPP1R3A, the median seed-adjusted z-score was -0.241.
The value for AACUCGCAGUGGUUCAAUUTT against TXNDC8 was -0.281; that for GCUGGUACCCUGGAGGAAATT against GNRH2 was 1.13 (active); that for CAUCCAUGGUUAAGUCAUATT against PTK6 was -0.295.
As for GAAUGCAAGAUUUUCGAUUTT against USH2A, the median seed-adjusted z-score was 0.0673.
For the sequence CCCUCAGACUGUACGCAGATT against PGM5, the median seed-adjusted z-score is -0.0543.
In the case of CAAUCAGCAGAGUUACAUUTT against CPEB3 it was 0.086; in that of CCUCUUCCACCGCUACUUCTT against TREX2, -0.918.
In the case of GCACUAAGAGUGACGUGUATT against PSKH1 it was -2.03 (active).
The value for CCCUUAAUUUUGUAACAGATT against SLC7A6 was -0.0877.
As to CACUAACUGAUUUACAAGATT against UBE2J1, the median seed-adjusted z-score is -1.2 (active).
The value for GGACAAAGACUGGUACGUUTT against HTT was -0.234.
The value for GUGUCGAGCUUGCAACUGUTT against LAMC2 was -0.186; that for GCAAUUACAUUGUACGCUUTT against ETFDH was 0.154.
As for AACUUGUCGCUGCCCAAUATT against ABCA2, the median seed-adjusted z-score is -1.18 (active).
In the case of GGAUCUUCAAAGUCACGAATT against CACNA1B, the median seed-adjusted z-score is 0.0963.
As for GCUUUGAUUUCACCAACAATT against GCM2, the median seed-adjusted z-score is -0.241.
The value for GGACCAGAGAGACUUCAUUTT against ASTL was 0.722; that for CCACUGUACUGAGUGACCATT against HECTD3 was 0.
For the sequence GGACACCUGUGAACCGCAUTT against ARID3A, the median seed-adjusted z-score was -1.11 (active).
In the case of GCUUCCCGAUUAACUGAAATT against MECP2 it was -0.332.
As for UGAGUUCUUUAGGACCGAATT against MFAP3L, the median seed-adjusted z-score is 1.03 (active).
In the case of GGAGAUCUCUCGUCUCAAUTT against KCNH4, the median seed-adjusted z-score was -0.769.
Consider AGACACCCUUUGGACCACATT against ZFAND2A, for which the median seed-adjusted z-score is 0.
Regarding GCCUUUUGCUCAUCUCACUTT against TNFSF11, the median seed-adjusted z-score was 0.0212.
The value for GGCAUUAUCUGGAUCACUUTT against PATE1 was 1.21 (active).
Turning to GGAUGUUCGUCAUAUUGAATT against IRAK3, the median seed-adjusted z-score is 0.155.
In the case of GAUCCAAGCUAAUAUGAGATT against TGM5 it was 0.0181.
Regarding GGAAGGAGCUGUCACGCAATT against MED26, the median seed-adjusted z-score was -1.86 (active).
For the sequence CAGAUAUUAUGAAGAAUUUTT against GALNS, the median seed-adjusted z-score was 0.0287.
CCGUUAGACCAGAACGGAATT against MGA: the median seed-adjusted z-score was 0.0136.
As to GCCUGGAACUCGUUAGCAATT against TRMT11, the median seed-adjusted z-score was -0.707.
As to GGCUCAUUGAGACGACUGATT against RCADH5, the median seed-adjusted z-score was -0.158.
CGUCCUAAUCUCAAUCUUATT against CD200: the median seed-adjusted z-score is -0.0135.
For CCUUCAUCCGUAUCAUGGATT against POLD1, the median seed-adjusted z-score was -0.715.
The value for GAGCAGCUCUUAAGCAACATT against SAPS1 was 1.16 (active); that for GGAUCCUACUGGUAAAACUTT against NUDT5 was 0.228.
Regarding GCACUGUGCUUAAGCUGGATT against PKN1, the median seed-adjusted z-score was -0.753.
As for AGUCAGAGUUGAACAGGUATT against AREG, the median seed-adjusted z-score is 0.104.
Turning to CAGAAUAUAUGACAGGAAATT against YY1, the median seed-adjusted z-score is 1.94 (active).
In the case of GACGAGACCUCUUCUCUCATT against ART1 it was 0.0033; in that of CGAACUGCUUUAUGACCUATT against KIF20A, 0.906.
The value for AGAUUGUCCUCAACUUCAATT against NRP2 was 0.477; that for CCUACAGCAGUGUCUAUGATT against EIF3C was 0.56; that for AAAAGAGACUGAUCAUCCATT against NR2F6 was -0.681.
The value for CCACUGACAAGGUCCACGATT against MRGPRD was -0.484; that for AGAUGUACAUCCUCGUGCATT against ELFN2 was -0.0888; that for GGACAACAGUCGGUCGAAUTT against ANP32C was -0.421.
As for GCCCAUAUUUCAUCGUGUATT against NPY, the median seed-adjusted z-score is -0.0606.
Regarding GGACUUGCUCGGCUCUAUATT against CRKRS, the median seed-adjusted z-score is -1.16 (active).
In the case of GCUUGUUCGGCUACACGAATT against CYP8B1 it was 0; in that of GCCUUAUUGUUACAUGGUUTT against SLC19A2, -0.679.
In the case of GGGACUCAGUACUUCCAUATT against SLC39A8 it was 0.265.
GCCUCAUACCAUUCCAUAUTT against MEP1B: the median seed-adjusted z-score was 1.46 (active).
The value for UGCUAGUCCUGGGAACAGATT against PPM1J was -0.901; that for GCUGCAUCGUAAGACAUUUTT against PCGF6 was 0.536.
The value for GCCUGUUUCAAGACACUGATT against CRNN was -0.0758.
The value for GCGACUACCUGUUUCAACATT against PELO was 0.394; that for GGCAAAAAGCUGACUGAGATT against GPD1 was 0.558; that for GAACUAAACUUGUUAAUGATT against TRIM36 was -0.262.
